Reference: ChEMBL document CHEMBL3433997, “St. Jude Leishmania screening dataset” (2016)

Columns and labels:
Type in all cases: functional
[1] = molecular target: Solute carrier family 2, facilitated glucose transporter member 1 (Homo sapiens) (UniProt P11166); experiment: ST_JUDE_LEISH: Cytotoxicity at 2uM final concentration against transgenic Leishmania Mexicana promastigotes LmGLUT1 that are glucose transport deficient and complemented with the human glucose transporter GLUT1. Activity is measured by DNA content using SYBR green in vitro
[2] = molecular target: Hexose transporter 1 (Plasmodium falciparum) (UniProt O97467); experiment: ST_JUDE_LEISH: Cytotoxicity at 2uM final concentration against transgenic Leishmania Mexicana promastigotes LmPfHT that are glucose transport deficient and complemented with the Plasmodium falciparum hexose transporter. Activity is measured by DNA content using SYBR green in vitro
[3] = molecular target: Glucose transporter (Leishmania mexicana) (UniProt O61059); experiment: ST_JUDE_LEISH: Cytotoxicity at 2uM final concentration against transgenic Leishmania Mexicana promastigotes LmGT2 that are glucose transport deficient and complemented with the L. Mexicana glucose transporter 2. Activity is measured by DNA content using SYBR green in vitro

Solute carrier family 2, facilitated glucose transporter member 1 (Homo sapiens), sequence (P11166 whole entry): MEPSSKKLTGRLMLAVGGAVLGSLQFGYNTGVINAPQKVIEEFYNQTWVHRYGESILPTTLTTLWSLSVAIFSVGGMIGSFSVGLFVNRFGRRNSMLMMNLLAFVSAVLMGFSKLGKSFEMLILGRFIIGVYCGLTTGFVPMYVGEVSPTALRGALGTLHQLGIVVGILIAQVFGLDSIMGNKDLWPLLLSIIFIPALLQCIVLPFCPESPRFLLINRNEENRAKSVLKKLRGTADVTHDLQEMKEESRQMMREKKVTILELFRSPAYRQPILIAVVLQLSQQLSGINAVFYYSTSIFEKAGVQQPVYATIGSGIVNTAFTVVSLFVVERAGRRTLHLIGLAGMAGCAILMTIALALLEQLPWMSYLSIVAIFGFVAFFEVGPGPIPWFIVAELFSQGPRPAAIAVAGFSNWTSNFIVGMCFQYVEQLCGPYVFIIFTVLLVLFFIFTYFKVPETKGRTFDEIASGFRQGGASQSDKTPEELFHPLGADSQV

| Structure (SMILES) | inhibition [1] | inhibition [2] | inhibition [3] |
| --- | --- | --- | --- |
| CC(C)c1ccc(NC(=O)c2ccc(C(=O)NC3CCN(CC4CCCCC4)CC3)cc2)cc1 | 0.94% | -0.49% | 0.52% |
| CS(=O)(=O)c1ccc(-c2cnc(N)c(-c3cccc(CO)c3)c2)cc1 | 3.95% | 3.16% | 4.32% |
| Cc1ccc2c(c1C)NC(=O)C21NN=C(c2ccccc2)S1 (stereo not given) | -1.86% | -1.15% | -2.33% |
| COc1ccc(CNc2nccc3ccc(-c4ccc5nccn5c4)cc23)cc1 | 1.79% | 0.03% | -1.93% |
| CC(=O)c1ccc2c(c1)CCN(CCC1CCC(NC(=O)c3cc4ccccc4[nH]3)CC1)CC2 (stereo not given) | 2.67% | -0.31% | 3.71% |
| COc1ccc(C(F)(F)F)cc1N1CCN(CCCCNC(=O)c2ccc(NC(=O)c3ccc(Cl)cc3)cc2)CC1 | 0.14% | 1.22% | -0.38% |
| O=c1cc(NCCCNCc2cc(Cl)cc(Cl)c2OCc2ccc(Cl)cc2)[nH]c2ccccc12 | 1.67% | 0.9% | 3.19% |
| CCCNC(=O)Nc1cc2cc(-c3cccc(CN4CCCCC4)c3)ccc2n2c(C)nnc12 | 0.33% | 1.3% | 0.91% |
| COc1cccc(CNc2ncc(-c3ccsc3)c(-c3nccs3)n2)c1 | -0.5% | 0.89% | -0.73% |
| CC1CCN(CC[C@H]2CCCN2S(=O)(=O)c2cccc(NC(=O)Nc3ccc(C(F)(F)F)cc3)c2)CC1 | 0.63% | 1.64% | -0.02% |
| CCOc1ccc(-c2noc(-c3c[nH]c4ccccc4c3=O)n2)cc1 | 1.69% | -0.34% | 2.82% |
| CCc1ccc(-n2c(=O)c3cccnc3n2CC(=O)NC2CCCC2)cc1 | 1.13% | -0.35% | -1.74% |
| Cn1nc(-c2ccc(NC(=O)Nc3cc(C(F)(F)F)ccc3F)cc2)c2cnc(NCCCCN3CCCC3)nc21 | 3.73% | 4.39% | 4.25% |
| COc1ccc2ncc(C#N)c(CCN3CCC(NCc4ccc5c(c4)NC(=O)CO5)CC3)c2c1 | 12.7% | 9.55% | 8.73% |
| O=C(/C=C/c1ccc(Cl)c(Cl)c1)NCCCCCN1CCC(NC(=O)Nc2ccc(Cl)cc2F)CC1 | 2.9% | 1.84% | 2.48% |
| CN(C)Cc1ccc(CNC2CCN(Cc3ccccc3Cl)CC2)cc1 | 18.4% | 13.8% | 13.4% |
| C=CCc1cccc(OC)c1OCCCON1C(=N)N=C(N)NC1(C)C | -0.04% | 0.37% | 0.43% |
| Cc1ccc(Nc2nc(N/N=C/c3cccc(O)c3)nc(Nc3ccc([N+](=O)[O-])cc3)n2)cc1C | 3.08% | 3.36% | 2.77% |
| COc1ccc(-c2ccc(NC(=O)c3ccc(F)cc3)cc2)cc1CN1CCCN(C)CC1 | 6.26% | 3.81% | 2.87% |
| COc1ccc2[nH]c(C)cc(=NN=Cc3cc(OC)c(OC)cc3OC)c2c1 | 5.42% | 5.13% | 6.18% |
| CCC(=O)Nc1cc(=O)[nH]c2nc(-c3ccc(Cl)cc3)nn12 | -1.32% | -2.09% | -2.81% |
| CCCc1cc(NCC)nc(Nc2ccc(C)cc2)n1 | 23.6% | 7.16% | 4.06% |
| O=C(Nc1ccccc1)N1CCOC(CCN2CCC(F)(F)CC2)(c2ccc(Cl)c(Cl)c2)C1 (stereo not given) | 2.76% | 4.85% | 1.24% |
| COc1cc(C2=NN(S(=O)(=O)c3c(C)cc(C)cc3C)CCCC2)ccc1Cl | 4.03% | 3.46% | 3.33% |

| Structure (SMILES) | inhibition [1] | inhibition [2] | inhibition [3] |
| --- | --- | --- | --- |
| Cc1ccc(/C=C/C(=O)NC2CCC(N3CCC(c4ccccc4C)CC3)CC2)cc1F (stereo not given) | 15.1% | 17.5% | 13.7% |
| Oc1ccc(CCNc2nc(NCc3ccccc3-c3ccc(C(F)(F)F)cc3)nc(N3CCCNCC3)n2)cc1 | 4.27% | 2.99% | 2.83% |
| Oc1cc(-c2nc(-c3ccccc3)[nH]c2-c2ccncc2)ccc1Cl | 4.1% | 1.67% | 1.44% |
| CC1CC(NCCCNc2cc(=O)c3ccccc3[nH]2)c2cc(Cl)c(Cl)c(Cl)c21 (stereo not given) | -1.12% | -1.47% | -2.15% |
| CC(C)C1=C[C@H]2C[C@]3(C4OCCO4)[C@@H]4CC[C@@H](C)[C@H]4C[C@@]2(COCc2cccc(C#N)c2)[C@]13C(=O)OC(c1ccccc1)c1ccccc1 | 4.12% | 3.24% | 2.75% |
| Cc1cc(N2CCCC2)nc(Nc2ccc(NC(=O)c3ccc(Br)o3)cc2)n1 | 4.16% | 9.42% | 5.64% |
| CNC(=O)c1ccc2nc(-c3ccc(-c4ccccc4)cc3)n(CC3CCN(CC4CCCC4)CC3)c2c1 | 1.8% | 0.69% | 1.13% |
| O=C(Nc1ccc(-c2ccc(-c3nc4ccccc4[nH]3)s2)cc1)Nc1ccc(F)c(F)c1F | 0.57% | -1.5% | -0.77% |
| COc1cccc(Nc2nc(Nc3cccc(C#N)c3)cc(C(F)(F)F)n2)c1 | 6.5% | 6.64% | 6.05% |
| COc1ccc(N2CCN(CCc3ccc(NC(=O)c4ccc([N+](=O)[O-])cc4)cc3)CC2)c(OC)c1 | 9.1% | 6.72% | 6.07% |
| CCC1(CC)C(=O)N=C(N2CCCCC2)N(C)C1=O | 19% | 14.2% | 5.99% |
| O=C(Nc1ccc(S(=O)(=O)NCCCN2CCOCC2)cc1)c1cc(-c2ccccc2)[nH]n1 | 1.2% | 1.66% | 5.52% |
| COc1cc(-n2cnc3cc(-c4ccc([N+](=O)[O-])cc4)sc3c2=O)ccc1OCCN1CCCC1 | 19.5% | 20% | 16% |
| CCOCCCn1c(=N)c(C(=O)NCc2ccc(OC)cc2)cc2c(=O)n3cccc(C)c3nc21 | 3.85% | 5.36% | 3.8% |
| CCOc1ccc(C(=O)Nc2cc3c(c(C(F)(F)F)c2)CCNC3)cc1Cl | 7.38% | 4.16% | 5.38% |
| CC(C)(C)c1ccc(C(=O)Nc2ccc(NC(=O)c3ccc([N+](=O)[O-])o3)cc2)cc1 | 3.39% | 4.22% | 1.76% |
| CCc1ccc2nc(-c3ccc(F)cc3)nc(SCC(=O)Nc3sc(C)c(C)c3C#N)c2c1 | 5.67% | 7.28% | 5.07% |
| C=C[C@]1(C)C[C@@H](OC(=O)CSC2CN3CCC2C3)[C@@]2(C)C3C(=O)CC[C@@]3(CC[C@H]2C)[C@@H](C)[C@@H]1O (stereo not given in full) | 72.8% | 73.2% | 59% |
| CCCCCCNC(=O)C1Cc2c([nH]c3ccc(C)cc23)C2(CCN(CCc3ccccc3)CC2)N1 (stereo not given) | 0.36% | 1.61% | 3.44% |
| COc1cc2c(cc1OCCN1CCC(N3CCCC3)CC1)N(C(=O)/C=C/c1ccccc1Cl)CC2 | 1.15% | 2.02% | 2.99% |
| Fc1ccc2[nH]c(-c3cccc(-c4cccc(CNCc5cnn(-c6ccccc6)n5)c4)c3)nc2c1 | 6.56% | 8.75% | 7.46% |
| N=C(N)c1ccc(NC(=O)c2cc(Sc3ccc(O)c(C(=O)Nc4ccc(C(=N)N)cc4)c3)ccc2O)cc1 | 9.7% | 10.9% | 4.34% |
| COc1cc2c(cc1S(=O)(=O)c1ccc(NC(=O)c3ccc4ccccc4c3)cc1)CCN(C)CC2 | 1.64% | 0.19% | -0.44% |
| Cc1ccc(Cn2nc(Cl)c(N3CCCNCC3)cc2=O)cc1NC(=O)Nc1ccc(-c2ccccc2)cc1 | -1.89% | 1.72% | -1.28% |

| Structure (SMILES) | inhibition [1] | inhibition [2] | inhibition [3] |
| --- | --- | --- | --- |
| CSc1nc2cc3c(cc2n1C(=O)c1ccc(C)cc1)OCCO3 | 6.31% | 4.48% | 2.89% |
| CC[C@H](N/C(=N\c1cccc(Cl)c1Cl)Nc1ccc(C#N)cc1O)c1ccccc1 | 7.88% | 9.4% | 6.46% |
| O=S(=O)(NCCN1CCCC1)c1ccc(-c2cccc(CNC3Cc4ccccc4C3)c2)s1 | 13.9% | 13.6% | 5.84% |
| CN(C)c1ccc(-c2ccc(C(=O)NC3CCN(Cc4ccccc4)CC3)s2)cc1 | 1.65% | 0.56% | 1.83% |
| O=C(O)C[C@H](NC(=O)c1cc(-c2ccc3c(c2)OCO3)no1)C(=O)O.O=C(O)C[C@H](NC(=O)c1conc1-c1ccc2c(c1)OCO2)C(=O)O | -1.58% | -1.07% | -2.23% |
| COc1cccc2cc(C(=O)N[C@@H](CC(C)C)C(=O)N[C@H](C=NN3CCCC3=O)Cc3ccccc3)oc12 | 2.46% | 5.52% | 2.7% |
| CCn1ccc2c(N3CCCS3(=O)=O)cc(C(=O)N[C@@H](Cc3ccccc3)[C@H](O)CNC3CCCCC3)cc21 | -0.74% | 1.64% | 5.33% |
| Cc1cc2ccc(/C=C/C(=O)NC3CCC(CCN4CCc5ccc(C#N)cc5CC4)CC3)cc2[nH]1 (stereo not given) | 4.47% | 5.55% | 2.92% |
| COc1ccc(CNCc2cccc(-c3ccc(-c4nc5ccccc5[nH]4)s3)c2)cc1 | 5.19% | 3.24% | 2.44% |
| CCC(Cc1ccccc1)c1cc(O)c(Cc2ccc(-c3ccccc3)cc2)c(=O)o1 (stereo not given) | 2.42% | 2.07% | 0.95% |
| Cc1csc(-c2ncc(OC[C@@H](N)Cc3ccccc3)cc2-c2ccc3[nH]nc(C)c3c2)c1 | 2.54% | 0.85% | -0.58% |
| COc1cc(NC(=O)/C=C/c2cccc3cc[nH]c23)ccc1OCCN(C(C)C)C(C)C | 2.46% | 1.55% | -2.66% |
| CC1Cc2ccccc2N1CC(=O)Nc1cc(C(F)(F)F)ccc1-n1cncn1 (stereo not given) | 1.94% | 2.01% | -1.95% |
| CC1(C)N=C(N)N=C(N)N1O | -0.13% | 1.38% | 0.94% |
| CCN(CC)CCn1c2ccccc2c2ccc(C(=O)Nc3ccc4sc(C)nc4c3)cc21 | 13.2% | 11.9% | 8.05% |
| Cc1cc(Nc2ccccc2)nc(Nc2ccccc2)n1 | 9.14% | 8.33% | 1.86% |
| COCCNCc1cccc(C#Cc2cc3ncnc(Nc4ccc(OCc5cccc(F)c5)c(Cl)c4)c3s2)n1 | 5.28% | 5.8% | 3.62% |
| Cc1cc(-c2ccc(NC(=O)N3CCc4cc(Cl)c(N5CCN(C)CC5)cc43)cc2)ccc1C#N | 78.1% | 77.2% | 81.7% |
| Cc1ccc(NC(=O)NC2CCN(c3ccnc4ccccc34)CC2)cc1 | 1.13% | 1.21% | 2.3% |
| COc1ccccc1C(=O)Nc1ccc(Nc2nc(C)cc(N(C)C)n2)cc1 | 7.13% | 18.3% | 5.83% |
| CC1CN(c2cnn(Cc3cccc(NC(=O)Nc4cccc(C(F)(F)F)c4)c3)c(=O)c2Cl)CC(C)N1 (stereo not given) | 10.7% | 8.17% | 7.73% |
| Cc1cc(-c2ccc(CNCc3ccc(F)cc3)cc2)ccc1S(=O)(=O)NCCN1CCCC1 | 66.4% | 41.4% | -2.93% |
